Measurements taken from PubChem BioAssay AID1159580 (chemical genetic matrix, 2015).
In all, about 5,500 compounds went through this assay and about 2,000 (36%) were called active. About 18% were inconclusive and are not listed. Rule as the data show it: active = normalized growth mostly below about 0.91 (no sharp cut-off); inconclusive = no clear call, values can overlap the other calls; inactive = mostly above about 0.92. The list shows a part of the results.

Experiment: chemical genetic growth profiling, strain panel (AID 1159580);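 also: tested at 20 µM; growth read once vehicle control cultures reached saturation at 30 °C; 1 = growth at the plate median or of vehicle wells; lower values mean less growth of the strain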
Details: growth OD

Measured: normalized growth

COC(=O)C1[C@H]2C[C@H]3c4[nH]c5ccccc5c4CCN3C[C@@H]2CC[C@@H]1O (some centres not stated)
inactive: S. cerevisiae deletion strains, locus YJR075W, strain HOC1, stronger effect = lower value 1.02 | S. cerevisiae deletion strains, locus YKL009W, strain mrt4, stronger effect = lower value 0.996 | S. cerevisiae deletion strains, locus YKL068W, stronger effect = lower value 1.01 | S. cerevisiae deletion strains, locus YKL085W, strain MDH1 (second series), stronger effect = lower value 1.01 | S. cerevisiae deletion strains, locus YKL085W, strain MDH1, stronger effect = lower value 1.01 | S. cerevisiae deletion strains, locus YKL160W, strain elf1, stronger effect = lower value 0.987 | S. cerevisiae deletion strains, locus YKL190W, strain CNB1, stronger effect = lower value 1.02 | S. cerevisiae deletion strains, locus YKR001C, strain vps1, stronger effect = lower value 1.02 | S. cerevisiae deletion strains, locus YKR026C, strain gcn3, stronger effect = lower value 0.971 | S. cerevisiae deletion strains, locus YKR091W, strain srl3, stronger effect = lower value 0.985 | S. cerevisiae deletion strains, locus YLL001W, strain dnm1, stronger effect = lower value 0.984 | S. cerevisiae deletion strains, locus YLL026W, stronger effect = lower value 0.965 | S. cerevisiae deletion strains, locus YLL041C, strain sdh2, stronger effect = lower value 0.974 | S. cerevisiae deletion strains, locus YLR027C, strain aat2, stronger effect = lower value 0.988 | S. cerevisiae deletion strains, locus YLR039C, strain RIC1, stronger effect = lower value 1.02 | S. cerevisiae deletion strains, locus YLR058C, strain SHM2, stronger effect = lower value 1.01 | S. cerevisiae deletion strains, locus YLR102C, strain apc9, stronger effect = lower value 1.02 | S. cerevisiae deletion strains, locus YLR113W, strain HOG1, stronger effect = lower value 1.01 | S. cerevisiae deletion strains, locus YLR221C, strain rsa3, stronger effect = lower value 1.01 | S. cerevisiae deletion strains, locus YLR258W, strain gsy2, stronger effect = lower value 0.98 | S. cerevisiae deletion strains, locus YLR262C, strain YPT6 (second series), stronger effect = lower value 0.974 | S. cerevisiae deletion strains, locus YLR262C, strain YPT6, stronger effect = lower value 1 | S. cerevisiae deletion strains, locus YLR268W, strain sec22, stronger effect = lower value 1.06 | S. cerevisiae deletion strains, locus YLR320W, strain mms22, stronger effect = lower value 1.02 | S. cerevisiae deletion strains, locus YLR330W, strain CHS5, stronger effect = lower value 1.01 | S. cerevisiae deletion strains, locus YLR342W, strain FKS1 (second series), stronger effect = lower value 1 | S. cerevisiae deletion strains, locus YLR342W, strain FKS1, stronger effect = lower value 0.981 | S. cerevisiae deletion strains, locus YLR357W, strain rsc2, stronger effect = lower value 0.985 | S. cerevisiae deletion strains, locus YLR370C, strain arc18, stronger effect = lower value 0.965 | S. cerevisiae deletion strains, locus YLR371W, strain rom2, stronger effect = lower value 1.02 | S. cerevisiae deletion strains, locus YLR384C, strain iki3, stronger effect = lower value 0.969 | S. cerevisiae deletion strains, locus YLR418C, strain cdc73, stronger effect = lower value 1.02 | S. cerevisiae deletion strains, locus YML016C, strain PPZ1, stronger effect = lower value 1.01 | S. cerevisiae deletion strains, locus YML032C, strain rad52, stronger effect = lower value 1.03 | S. cerevisiae deletion strains, locus YML120C, strain ndi1, stronger effect = lower value 0.966 | S. cerevisiae deletion strains, locus YML124C, strain tub3, stronger effect = lower value 1.01 | S. cerevisiae deletion strains, locus YMR058W, strain fet3, stronger effect = lower value 0.974 | S. cerevisiae deletion strains, locus YMR078C, strain ctf18, stronger effect = lower value 1.01 | S. cerevisiae deletion strains, locus YMR125W, strain sto1, stronger effect = lower value 0.981 | S. cerevisiae deletion strains, locus YMR129W, stronger effect = lower value 0.988 | S. cerevisiae deletion strains, locus YMR205C, strain PFK2, stronger effect = lower value 0.991 | S. cerevisiae deletion strains, locus YMR223W, strain ubp8, stronger effect = lower value 1.01 | S. cerevisiae deletion strains, locus YMR231W, strain pep5, stronger effect = lower value 0.978 | S. cerevisiae deletion strains, locus YMR263W, strain SAP30, stronger effect = lower value 1.03 | S. cerevisiae deletion strains, locus YMR307W, strain GAS1, stronger effect = lower value 0.952 | S. cerevisiae deletion strains, locus YNL067W, strain RPL9B, stronger effect = lower value 1.03 | S. cerevisiae deletion strains, locus YNL071W, strain lat1, stronger effect = lower value 0.976 | S. cerevisiae deletion strains, locus YNL128W, strain TEP1, stronger effect = lower value 1.02 | S. cerevisiae deletion strains, locus YNL153C, strain GIM3, stronger effect = lower value 1.01 | S. cerevisiae deletion strains, locus YNL183C, strain NPR1, stronger effect = lower value 0.981 | S. cerevisiae deletion strains, locus YNL209W, strain ssb2, stronger effect = lower value 0.959 | S. cerevisiae deletion strains, locus YNL233W, strain BNI4, stronger effect = lower value 1.01 | S. cerevisiae deletion strains, locus YNL248C, strain rpa49, stronger effect = lower value 0.998 | S. cerevisiae deletion strains, locus YNL250W, strain rad50, stronger effect = lower value 1.02 | S. cerevisiae deletion strains, locus YNL271C, strain bni1, stronger effect = lower value 1.02 | S. cerevisiae deletion strains, locus YNL298W, strain CLA4, stronger effect = lower value 1.02 | S. cerevisiae deletion strains, locus YNL307C, strain MCK1, stronger effect = lower value 1.02 | S. cerevisiae deletion strains, locus YNL322C, strain KRE1 (second series), stronger effect = lower value 0.973 | S. cerevisiae deletion strains, locus YNL322C, strain KRE1, stronger effect = lower value 1.02 | S. cerevisiae deletion strains, locus YNR049C, strain mso1, stronger effect = lower value 0.97 | S. cerevisiae deletion strains, locus YNR052C, strain pop2, stronger effect = lower value 1.02 | S. cerevisiae deletion strains, locus YOL006C, strain TOP1, stronger effect = lower value 1.06 | S. cerevisiae deletion strains, locus YOL012C, strain htz1 0.74 | S. cerevisiae deletion strains, locus YOL147C, strain pex11, stronger effect = lower value 1.02 | S. cerevisiae deletion strains, locus YOR001W, strain rrp6, stronger effect = lower value 0.961 | S. cerevisiae deletion strains, locus YOR061W, strain CKA2, stronger effect = lower value 1.01 | S. cerevisiae deletion strains, locus YOR069W, strain VPS5, stronger effect = lower value 1.01 | S. cerevisiae deletion strains, locus YOR070C, strain gyp1, stronger effect = lower value 0.983 | S. cerevisiae deletion strains, locus YOR080W, strain dia2, stronger effect = lower value 0.934 | S. cerevisiae deletion strains, locus YOR083W, strain WHI5, stronger effect = lower value 0.979 | S. cerevisiae deletion strains, locus YOR106W, strain vam3, stronger effect = lower value 0.949 | S. cerevisiae deletion strains, locus YOR136W, strain idh2, stronger effect = lower value 1.02 | S. cerevisiae deletion strains, locus YOR144C, strain elg1, stronger effect = lower value 1.01 | S. cerevisiae deletion strains, locus YOR184W, strain ser1, stronger effect = lower value 1.01 | S. cerevisiae deletion strains, locus YOR231W, strain MKK1, stronger effect = lower value 1.02 | S. cerevisiae deletion strains, locus YOR265W, strain rbl2, stronger effect = lower value 0.978 | S. cerevisiae deletion strains, locus YOR270C, strain vph1, stronger effect = lower value 0.935 | S. cerevisiae deletion strains, locus YOR290C, strain snf2, stronger effect = lower value 0.974 | S. cerevisiae deletion strains, locus YOR316C, strain cot1, stronger effect = lower value 1.02 | S. cerevisiae deletion strains, locus YPL051W, strain arl3, stronger effect = lower value 0.961 | S. cerevisiae deletion strains, locus YPL055C, strain LGE1, stronger effect = lower value 1.02 | S. cerevisiae deletion strains, locus YPL078C, strain atp4, stronger effect = lower value 0.963 | S. cerevisiae deletion strains, locus YPL106C, strain sse1, stronger effect = lower value 0.906 | S. cerevisiae deletion strains, locus YPL240C, strain hsp82, stronger effect = lower value 0.995 | S. cerevisiae deletion strains, locus YPL241C, strain CIN2, stronger effect = lower value 1.01 | S. cerevisiae deletion strains, locus YPL256C, strain CLN2, stronger effect = lower value 0.998 | S. cerevisiae deletion strains, locus YPR119W, strain clb2, stronger effect = lower value 1.02 | S. cerevisiae deletion strains, locus YPR141C, strain kar3, stronger effect = lower value 1.02 | S. cerevisiae deletion strains, locus YPR163C, strain tif3, stronger effect = lower value 1.02 | S. cerevisiae deletion strains, locus YPR167C, strain met16, stronger effect = lower value 1.02 | S. cerevisiae deletion strains, strain wtn01, stronger effect = lower value 1.04 | S. cerevisiae strains, strain wild type, stronger effect = lower value 1
